In the supplement of paper PMC11732987, “Enantioselective OTUD7B fragment discovery through chemoproteomics screening and high-throughput optimisation” (Communications Chemistry, 2025):

Legend:
Assay in all cases: log2 ratio of Biotin-Ahx-Ub-VS probe labelling (fragment/DMSO); higher = less target engagement (more negative = stronger competition), active = hit call of the paper (q ≤ 0.05, log2 ratio ≤ -1)
Conditions in all cases: compound concentration: 200 uM; treatment time: 3 h
ALG13 = target: T1, ALG13 (UniProt Q9NP73)
T1 sequence (whole entry): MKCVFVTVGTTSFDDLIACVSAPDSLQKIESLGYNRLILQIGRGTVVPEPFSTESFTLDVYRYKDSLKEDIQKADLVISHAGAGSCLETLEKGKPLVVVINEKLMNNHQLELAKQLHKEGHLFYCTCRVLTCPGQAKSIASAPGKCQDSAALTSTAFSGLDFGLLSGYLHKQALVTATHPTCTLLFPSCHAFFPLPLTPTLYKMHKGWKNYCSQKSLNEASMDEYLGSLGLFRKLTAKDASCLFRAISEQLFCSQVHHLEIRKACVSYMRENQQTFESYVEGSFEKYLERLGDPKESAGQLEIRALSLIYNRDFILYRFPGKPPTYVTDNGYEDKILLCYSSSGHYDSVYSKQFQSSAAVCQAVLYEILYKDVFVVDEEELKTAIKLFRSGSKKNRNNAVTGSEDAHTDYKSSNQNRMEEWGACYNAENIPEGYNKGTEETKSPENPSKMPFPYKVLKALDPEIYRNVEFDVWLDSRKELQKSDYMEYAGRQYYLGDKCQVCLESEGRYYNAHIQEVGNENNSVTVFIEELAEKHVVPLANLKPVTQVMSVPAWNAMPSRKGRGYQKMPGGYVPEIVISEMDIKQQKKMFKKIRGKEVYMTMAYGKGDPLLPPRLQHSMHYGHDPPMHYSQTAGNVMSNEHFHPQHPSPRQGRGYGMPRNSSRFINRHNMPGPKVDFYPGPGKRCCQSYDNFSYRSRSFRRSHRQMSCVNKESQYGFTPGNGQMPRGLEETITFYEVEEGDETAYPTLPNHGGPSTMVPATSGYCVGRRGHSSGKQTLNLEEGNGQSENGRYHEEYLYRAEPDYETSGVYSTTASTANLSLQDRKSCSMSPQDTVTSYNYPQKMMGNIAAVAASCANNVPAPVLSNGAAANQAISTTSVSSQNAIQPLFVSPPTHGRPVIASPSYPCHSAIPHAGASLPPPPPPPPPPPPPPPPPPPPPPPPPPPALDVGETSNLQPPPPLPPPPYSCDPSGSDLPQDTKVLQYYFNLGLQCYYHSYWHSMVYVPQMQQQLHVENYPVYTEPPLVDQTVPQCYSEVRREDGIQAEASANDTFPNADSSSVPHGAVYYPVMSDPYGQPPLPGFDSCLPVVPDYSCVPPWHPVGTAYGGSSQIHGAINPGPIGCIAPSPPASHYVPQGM
In short: (§1)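 Labelled DUBs were enriched with NeutrAvidin, digested with LysC and trypsin, and run by diaPASEF LC-MS/MS. The labelling used Biotin-Ahx-Ub-VS at 0.5 µM final for 1 h on HEK293T lysate (495 µg per sample) previously treated in triplicate with fragment at 200 µM or vehicle for 3 h. Values are average log2 fragment/vehicle ratios by unpaired t-test on global-median-normalised Spectronaut quantities of proteins with ≥2 unique peptides.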

ATXN3 = ATXN3 (UniProt P54252)
Chain of ATXN3 (P54252 whole entry): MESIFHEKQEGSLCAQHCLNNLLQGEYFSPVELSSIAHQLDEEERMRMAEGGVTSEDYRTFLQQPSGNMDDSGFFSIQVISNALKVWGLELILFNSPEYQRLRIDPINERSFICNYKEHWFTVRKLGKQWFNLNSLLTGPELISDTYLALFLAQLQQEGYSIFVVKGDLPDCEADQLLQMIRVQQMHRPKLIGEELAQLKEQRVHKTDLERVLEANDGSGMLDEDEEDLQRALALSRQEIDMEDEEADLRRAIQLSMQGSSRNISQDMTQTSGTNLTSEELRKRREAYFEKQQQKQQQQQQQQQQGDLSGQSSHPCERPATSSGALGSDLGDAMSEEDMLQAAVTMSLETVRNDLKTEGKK
In short: as §1

BAP1 = target: T2, BAP1 (UniProt Q92560)
T2 sequence (whole entry): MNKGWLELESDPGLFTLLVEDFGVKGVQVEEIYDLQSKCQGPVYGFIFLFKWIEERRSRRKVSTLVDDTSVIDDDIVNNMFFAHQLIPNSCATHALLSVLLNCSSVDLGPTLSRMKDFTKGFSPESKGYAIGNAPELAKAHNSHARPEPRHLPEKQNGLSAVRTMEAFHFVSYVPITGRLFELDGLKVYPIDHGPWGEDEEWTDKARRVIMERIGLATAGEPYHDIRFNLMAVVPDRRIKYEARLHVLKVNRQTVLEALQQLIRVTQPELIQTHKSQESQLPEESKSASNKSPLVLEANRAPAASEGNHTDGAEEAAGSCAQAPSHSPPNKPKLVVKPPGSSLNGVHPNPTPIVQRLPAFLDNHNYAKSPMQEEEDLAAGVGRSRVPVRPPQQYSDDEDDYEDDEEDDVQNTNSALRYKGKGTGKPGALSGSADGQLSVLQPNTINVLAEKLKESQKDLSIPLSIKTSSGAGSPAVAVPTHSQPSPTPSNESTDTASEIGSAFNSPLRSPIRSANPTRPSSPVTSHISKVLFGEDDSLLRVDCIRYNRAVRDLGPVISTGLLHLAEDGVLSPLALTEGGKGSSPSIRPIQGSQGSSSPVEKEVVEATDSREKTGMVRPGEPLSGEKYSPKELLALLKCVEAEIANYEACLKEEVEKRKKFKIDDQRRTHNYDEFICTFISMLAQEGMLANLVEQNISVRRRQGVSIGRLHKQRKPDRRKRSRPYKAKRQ
In short: as §1

EIF3F = EIF3F (UniProt O00303)
Chain of EIF3F (O00303 whole entry): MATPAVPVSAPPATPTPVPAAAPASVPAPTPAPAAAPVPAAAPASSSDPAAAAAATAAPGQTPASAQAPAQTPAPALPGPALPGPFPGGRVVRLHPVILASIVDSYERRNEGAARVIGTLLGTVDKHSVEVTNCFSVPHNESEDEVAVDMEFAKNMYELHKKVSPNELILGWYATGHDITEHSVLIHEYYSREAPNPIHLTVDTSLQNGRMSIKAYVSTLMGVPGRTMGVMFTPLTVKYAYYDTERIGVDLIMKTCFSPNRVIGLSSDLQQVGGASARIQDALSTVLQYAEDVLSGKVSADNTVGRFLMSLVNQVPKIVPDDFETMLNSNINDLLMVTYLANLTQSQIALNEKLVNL
In short: as §1

EIF3H = EIF3H (UniProt O15372)
Chain of EIF3H (O15372 whole entry): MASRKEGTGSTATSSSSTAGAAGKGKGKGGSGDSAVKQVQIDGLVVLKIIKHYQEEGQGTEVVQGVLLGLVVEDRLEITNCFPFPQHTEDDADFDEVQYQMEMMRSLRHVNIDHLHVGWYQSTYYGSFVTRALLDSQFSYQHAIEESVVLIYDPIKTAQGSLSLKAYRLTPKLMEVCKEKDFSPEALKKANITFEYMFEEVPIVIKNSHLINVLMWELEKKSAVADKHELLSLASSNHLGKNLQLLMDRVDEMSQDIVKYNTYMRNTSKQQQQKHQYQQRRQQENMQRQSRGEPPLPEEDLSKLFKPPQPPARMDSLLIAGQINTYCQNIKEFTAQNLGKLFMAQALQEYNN
In short: as §1

FAM105A = target: T3, FAM105A (UniProt Q9NUU6)
T3 sequence (whole entry): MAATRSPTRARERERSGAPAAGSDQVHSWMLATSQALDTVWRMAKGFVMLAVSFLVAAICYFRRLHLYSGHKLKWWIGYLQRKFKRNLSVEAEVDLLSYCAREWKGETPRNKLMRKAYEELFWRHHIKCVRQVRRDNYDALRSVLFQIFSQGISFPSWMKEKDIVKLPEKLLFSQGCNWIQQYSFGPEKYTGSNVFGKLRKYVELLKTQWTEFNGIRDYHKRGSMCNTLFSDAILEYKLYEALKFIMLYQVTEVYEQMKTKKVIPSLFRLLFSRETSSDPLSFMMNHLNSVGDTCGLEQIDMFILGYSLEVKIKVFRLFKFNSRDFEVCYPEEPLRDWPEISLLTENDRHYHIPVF
In short: as §1

OTUB1 = OTUB1 (UniProt Q96FW1)
Chain of OTUB1 (Q96FW1 whole entry): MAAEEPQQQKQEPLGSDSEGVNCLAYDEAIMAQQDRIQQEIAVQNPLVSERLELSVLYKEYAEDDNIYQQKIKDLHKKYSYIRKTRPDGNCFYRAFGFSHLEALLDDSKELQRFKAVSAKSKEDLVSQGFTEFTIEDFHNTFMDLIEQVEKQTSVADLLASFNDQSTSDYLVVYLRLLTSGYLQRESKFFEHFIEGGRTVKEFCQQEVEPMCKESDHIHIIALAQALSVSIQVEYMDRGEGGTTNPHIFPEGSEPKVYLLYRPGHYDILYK
In short: as §1

OTUD4 = target: T4, OTUD4 (UniProt Q01804)
T4 sequence (whole entry): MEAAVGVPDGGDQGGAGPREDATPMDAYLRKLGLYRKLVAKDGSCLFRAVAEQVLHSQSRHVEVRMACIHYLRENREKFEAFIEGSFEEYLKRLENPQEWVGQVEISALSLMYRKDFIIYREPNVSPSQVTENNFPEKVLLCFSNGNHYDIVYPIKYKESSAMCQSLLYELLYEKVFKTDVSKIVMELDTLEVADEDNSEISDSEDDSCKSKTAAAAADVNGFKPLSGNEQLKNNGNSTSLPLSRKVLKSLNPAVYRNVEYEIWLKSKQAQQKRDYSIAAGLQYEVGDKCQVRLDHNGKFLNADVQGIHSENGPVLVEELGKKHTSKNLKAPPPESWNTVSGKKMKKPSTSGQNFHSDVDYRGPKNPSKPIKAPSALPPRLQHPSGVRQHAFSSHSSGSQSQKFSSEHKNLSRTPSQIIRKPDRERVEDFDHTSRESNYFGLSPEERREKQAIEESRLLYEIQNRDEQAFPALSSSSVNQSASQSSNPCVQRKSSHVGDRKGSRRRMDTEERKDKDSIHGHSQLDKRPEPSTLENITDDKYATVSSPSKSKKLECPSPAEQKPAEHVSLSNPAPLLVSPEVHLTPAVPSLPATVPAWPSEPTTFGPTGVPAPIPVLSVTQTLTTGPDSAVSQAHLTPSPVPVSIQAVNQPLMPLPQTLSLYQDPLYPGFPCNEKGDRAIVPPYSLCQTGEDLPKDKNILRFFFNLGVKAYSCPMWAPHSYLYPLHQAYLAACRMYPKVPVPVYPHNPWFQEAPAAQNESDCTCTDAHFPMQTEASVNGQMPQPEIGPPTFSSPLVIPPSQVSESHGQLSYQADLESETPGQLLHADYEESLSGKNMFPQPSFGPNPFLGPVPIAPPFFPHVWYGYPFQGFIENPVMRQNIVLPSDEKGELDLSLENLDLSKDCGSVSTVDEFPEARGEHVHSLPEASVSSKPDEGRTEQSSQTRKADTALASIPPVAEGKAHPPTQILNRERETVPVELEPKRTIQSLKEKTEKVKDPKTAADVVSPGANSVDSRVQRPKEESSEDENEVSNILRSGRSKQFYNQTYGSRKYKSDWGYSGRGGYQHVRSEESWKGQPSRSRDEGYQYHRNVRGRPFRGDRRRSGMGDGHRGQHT
In short: as §1

OTUD5 = target: T5, OTUD5 (UniProt Q96G74)
T5 sequence (whole entry): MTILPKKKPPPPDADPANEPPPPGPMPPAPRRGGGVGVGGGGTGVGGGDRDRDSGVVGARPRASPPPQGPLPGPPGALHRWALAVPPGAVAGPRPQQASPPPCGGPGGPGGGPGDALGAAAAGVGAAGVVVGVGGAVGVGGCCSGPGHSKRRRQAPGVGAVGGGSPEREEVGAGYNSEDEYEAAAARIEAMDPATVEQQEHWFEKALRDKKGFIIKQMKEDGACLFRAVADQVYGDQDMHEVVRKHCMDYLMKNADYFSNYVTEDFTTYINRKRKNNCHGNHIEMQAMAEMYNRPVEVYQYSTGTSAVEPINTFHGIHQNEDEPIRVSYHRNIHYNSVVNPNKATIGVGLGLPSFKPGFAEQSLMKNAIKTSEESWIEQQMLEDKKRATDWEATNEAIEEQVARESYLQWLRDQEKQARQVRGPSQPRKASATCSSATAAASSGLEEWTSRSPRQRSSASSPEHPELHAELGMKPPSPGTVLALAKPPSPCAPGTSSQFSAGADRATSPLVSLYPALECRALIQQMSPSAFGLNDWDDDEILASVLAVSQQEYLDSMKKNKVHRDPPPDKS
In short: as §1

Measured: log2 ratio of Biotin-Ahx-Ub-VS probe labelling

C[C@@H](NC(=O)CCl)c1cccc(C#N)c1
active: BAP1 -2.8
inactive: ALG13 0.118 | ATXN3 -0.463 | EIF3F -0.345 | EIF3H 0.144 | FAM105A 0.148 | OTUB1 -0.229 | OTUD4 -0.372 | OTUD5 -0.284

O=C(CCl)N1CCOC2(CCC2)C1
inactive: ALG13 -0.352 | ATXN3 -0.0796 | BAP1 -0.352 | EIF3F -0.125 | EIF3H 0.226 | FAM105A -0.0758 | OTUB1 -0.141 | OTUD4 -0.57 | OTUD5 -0.148

O=C(CCl)N1CCCCC12CCOCC2
active: BAP1 -1.05
inactive: ALG13 0.112 | ATXN3 -0.355 | EIF3F -0.323 | EIF3H -0.162 | FAM105A 0.208 | OTUB1 -0.126 | OTUD4 -0.484 | OTUD5 -0.461

O=C(CCl)N1CCC(=C(F)CO)C1
inactive: ALG13 -0.0371 | ATXN3 -0.106 | BAP1 -0.015 | EIF3F -0.0747 | EIF3H -0.169 | FAM105A -0.0583 | OTUB1 -0.0358 | OTUD4 0.198 | OTUD5 -0.126

Cc1n[nH]c2c1CN(C(=O)CCl)CC2
inactive: ALG13 0.0341 | ATXN3 -0.888 | BAP1 -1.1 | EIF3F -0.389 | EIF3H 0.366 | FAM105A 0.0256 | OTUB1 -0.0671 | OTUD4 -0.753
active: OTUD5 -1.05

O=C(CN1CCN(C(=O)CCl)CC1)Nc1cccc(F)c1
inactive: ALG13 -0.606 | ATXN3 -0.412 | BAP1 -0.967 | EIF3F -0.00546 | EIF3H 0.149 | FAM105A 0.21 | OTUB1 -0.291 | OTUD4 -0.422 | OTUD5 -0.511

O=C(CCl)N1CCCC1c1ccsc1 (stereo not given)
inactive: ALG13 -0.0335 | EIF3F 0.0507 | EIF3H 0.2 | FAM105A 0.313 | OTUB1 -0.142 | OTUD4 -0.382 | OTUD5 -0.65
active: ATXN3 -1.15 | BAP1 -3.75

CC(=O)Nc1ccc(NC(=O)CCl)cc1
active: BAP1 -3.42
inactive: ALG13 0.0593 | ATXN3 -0.656 | EIF3F -0.081 | EIF3H -0.182 | FAM105A -0.285 | OTUB1 -0.24 | OTUD4 -0.296 | OTUD5 -0.406

C#Cc1cccc(NC(=O)CCl)c1
active: BAP1 -3.08
inactive: ALG13 -0.0771 | ATXN3 -0.239 | EIF3F -0.206 | EIF3H 0.0977 | FAM105A 0.233 | OTUB1 -0.135 | OTUD4 -0.211 | OTUD5 -0.288

Cc1ccn2cc(CNC(=O)CCl)nc2c1.Cl
active: BAP1 -1.14
inactive: ALG13 0.193 | ATXN3 -0.103 | EIF3F -0.185 | EIF3H 0.253 | FAM105A 0.254 | OTUB1 0.0771 | OTUD4 -0.505 | OTUD5 -0.214

O=C(CCl)Nc1ccc(F)cc1F
active: BAP1 -2.82
inactive: ALG13 0.182 | ATXN3 -0.351 | EIF3F -0.155 | EIF3H 0.108 | FAM105A 0.102 | OTUB1 -0.293 | OTUD4 -0.268 | OTUD5 -0.5

O=C(CCl)Nc1cccc(NC(=O)c2ccccc2)c1
active: BAP1 -3.32
inactive: ALG13 0.117 | ATXN3 0.278 | EIF3F -0.291 | EIF3H 0.304 | FAM105A -0.516 | OTUB1 -0.202 | OTUD4 0.39 | OTUD5 -0.0636

O=C(CCl)N1CCC(c2nc3ccccc3o2)CC1
active: BAP1 -1.64
inactive: ALG13 -0.377 | ATXN3 -0.627 | EIF3F -0.00792 | EIF3H 0.264 | FAM105A 0.258 | OTUB1 0.109 | OTUD4 -0.417 | OTUD5 -0.841

Cl.O=C(CCl)NCc1cc2c(nc1O)CCCC2
inactive: ALG13 -0.00624 | ATXN3 -0.358 | EIF3F 0.116 | EIF3H 0.0749 | FAM105A 0.13 | OTUB1 -0.044 | OTUD4 -0.437 | OTUD5 -0.468
active: BAP1 -1.87

CN(Cc1nc2ccccc2[nH]1)C(=O)CCl.Cl
inactive: ALG13 0.0974 | ATXN3 -0.483 | BAP1 -0.482 | EIF3F -0.447 | EIF3H 0.225 | FAM105A -0.213 | OTUB1 -0.189 | OTUD4 0.0195 | OTUD5 -0.483
